# Experimental data from PubChem BioAssay AID1508625 (Wald Lab, School of Medicine, Case Western Reserve …, 2021).
# Assay: small molecules boosting NK-mediated OVCAR3 lysis – imaging, primary NK cells, calcein-AM imaging, primary screen (AID 1508625);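 further: compound given to NK cells 16 h before adding targets at 1.5 to 1 ratio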;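 on z-score: more negative robust z means stronger NK killing of tumor cells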
# Settings: OVCAR3 lysis by primary NK cells, at 5 µM; z-score: measured here: robust Z-score, single-point normalisation
Compound,z-score,"corrected activity, negative = more killing [%]"
S=C(c1nc2ccccc2[nH]1)N1CCOCC1,-1.07,-3.36
Cc1[nH]c2ccccc2c(=O)c1CN(C)Cc1ccccc1,0.175,0.566
Cc1nn2c(N)cc(-c3ccccc3)nc2c1-c1ccccc1,-0.365,-0.835
Cc1cc(Cl)nc(Cl)c1C(=O)O,0.0658,0.175
CCCCN(C)C(=O)c1cc2c(=O)n3cccc(C)c3nc2s1,-1.78,-6.29
O=CN1CCN(c2nc3ccccc3nc2C(F)(F)F)CC1,-1.02,-2.49
Nc1cc(OC(=O)c2cccs2)nn1S(=O)(=O)c1ccccc1,-1.37,-4.31
Cc1c(C(=O)NCc2cccs2)oc2ccc(S(=O)(=O)N3CCC(C)CC3)cc12,-1.84,-7.39
CC(C)(C)NC(=O)CSc1nc2ccc(Cl)cc2o1,-0.828,-2.67
COc1ccc2cc3cc(C(=O)N(C)c4cc(C)ccc4C)oc3nc2c1,-1.68,-6.86
CCOC(=O)c1ccc(CN(Cc2ccc(F)cc2)S(=O)(=O)c2cccc(Cl)c2)cc1,-1.71,-6.34
O=C1CCC(=O)N1c1ccc(NCc2ccc(Cl)cc2)c([N+](=O)[O-])c1,-1.63,-4.48
COCCNC(=O)c1cc2cc3ccc(Cl)cc3nc2o1,-0.897,-3.66
O=C(Nc1ccc2oc(-c3cccc4c(Br)cccc34)nc2c1)c1ccccc1[N+](=O)[O-],-2.14,-6.04
Cc1c(C(=O)NCc2ccc(F)cc2)sc2ncn(Cc3ccccc3Cl)c(=O)c12,-0.998,-2.74
COc1ccc(-n2c(=S)[nH]c3cc(C(=O)NCc4ccc(Cl)cc4)ccc3c2=O)cc1,-0.763,-2.4
CC1CCC(NC2CCCc3c2[nH]c2ccc([N+](=O)[O-])cc32)C1 (stereo not drawn),1.59,3.64
COC(=O)c1ccc(COC(=O)c2cc(=O)[nH]c3ccccc23)cc1,-0.835,-1.5
CCN(CC)C(=O)CSc1nnc(-c2ccccc2)o1,-1.86,-4.29
Cc1ccc(NCc2cccnc2)cc1,-0.529,-1.25

Compound,z-score,"corrected activity, negative = more killing [%]"
COc1ccc(C(=O)N2N=C(C3CCCCC3)CC2(O)C(F)(F)F)cc1OC (stereo not drawn),-1.58,-5.29
CC1=C(C(=O)Nc2cccc(Cl)c2)C(c2cccc(Cl)c2)NC(=O)N1 (stereo not drawn),-0.84,-1.94
COc1ccccc1N1CCN(C(=O)c2ccc(Cn3c(=S)[nH]c4cc5c(cc4c3=O)OCO5)cc2)CC1,-1.42,-5.34
CCOc1ccc(-c2cc(C(=O)NN=Cc3cccnc3)[nH]n2)cc1,-2.15,-4.91
COc1ccc(Oc2c(C(F)(F)F)oc3cc(OC(=O)c4ccc(OC)c(OC)c4)ccc3c2=O)cc1,-0.672,-1.55
CCN(c1ccccc1C(=O)O)S(=O)(=O)c1cccc2nsnc12,-1.22,-4.09
Cc1ccc(NC(=O)CSc2nc3c(cc2C#N)CCCCC3)cc1,0.825,2.66
CCOc1ccccc1NC(=O)CC1Sc2ccc(C(F)(F)F)cc2NC1=O (stereo not drawn),-2.14,-3.99
CC(=O)Oc1ccc(C(=O)Nc2nc3ccc4ccccc4c3s2)cc1,-0.335,-1.08
CCOC(=O)c1c(NC(=O)c2ccc(C(=O)c3ccccc3)cc2)sc2c1CCCC2,-0.836,-3.96
CCOC(=O)C1C(c2ccccc2)NC(=S)NC1(O)C(F)(F)F (stereo not drawn),-0.43,-1.39
Cc1cc(C)n(C(=O)c2ccc(S(=O)(=O)N3CCCCCC3)cc2)n1,-1.46,-2.63
CCOC(=O)Cc1c(C)nc2cc(-c3ccc(C(C)(C)C)cc3)[nH]n2c1=O,-2.37,-7.93
COc1cc(OC)c(OC)cc1CN1CCN(C(=O)c2ccncc2)CC1,-0.992,-2.22
c1ccc(OCCCc2nc(-c3ccccn3)no2)cc1,-1.37,-2.46
COc1ccc(Cn2c(=S)[nH]c3cc(C(=O)NCc4ccccc4Cl)ccc3c2=O)cc1,-3.45,-10.8
CC(C)C(NC(=O)C12CC3CC(CC(C3)C1)C2)C(=O)NC1=NCCS1 (stereo not drawn),0.711,1.64
CCOC(=O)C(Cc1ccccc1)C(=O)N(C1CCCCC1)C1CCCCC1 (stereo not drawn),-1.82,-3.39
COc1ccc(-c2csc(Nc3ccc(NC(C)=O)cc3)n2)cc1OC,0.823,1.84
